Bioassay records (PubChem BioAssay)
Rows were chosen to be rich in hits. Some 1.2% of all compounds tested hit in one or more screens of this group.
Gli-Sufu block: Gli-Sufu pathway antagonists, primary screen, luciferase luminescence, Sufu-KO-LIGHT cells, uHTS; Sufu-KO-LIGHT fibroblasts, Gli luciferase reporter luminescence; 340,000 tested, 0.74% active; inhibition, % at 5 µM;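 active means inhibition above about 55%, limit read from the data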;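 further: 0% = DMSO-treated cells and 100% = wells with medium but no cells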
NCOA2 inhibitor: inhibition of GAL4-SRC2 driven luciferase reporter, primary screen, SRC2 inhibitor project, cell-based, luminescence. inhibition, % at 9 µM. HEK293 GAL4-SRC2 luciferase reporter. 370,000 tested, 0.17% active. Nuclear receptor coactivator 2 (Homo sapiens), Q15596. AID 651957, 2012;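 active means inhibition above the mean inhibition of all tested compounds plus 3 SD, set per campaign, cut at about 52% in these data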;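 further: 0% = DMSO treated cells and 100% = cells given Gossypol at 36 µM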
COUP-TFII inh: NR2F2 transcriptional activity inhibitors, primary screen, cell-based, luciferase reporter, HEK293T, luminescence; HEK293T NGFI-A luciferase reporter; inhibition, % at 8.6 µM; 370,000 tested, 0.7% active;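 active means inhibition above a per-plate cutoff, mean inhibition of test wells between control levels plus 3 SD, cut at about 38% in these data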;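 further: cells cotransfected with COUP-TFII expression vector driving the NGFI-A reporter; 0% = median of COUP-TF2 test wells and 100% = reporter-only cells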
NCOA1 inh: SRC1 coactivator transcriptional activity inhibitors, primary screen, cell-based, luminescence; inhibition, % at 3.6 µM; 360,000 tested, 0.12% active; HEK293 GAL4-SRC1 luciferase reporter;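 active means inhibition above the campaign mean plus 3 SD, with each screening campaign given its own cutoff, cut at about 60% in these data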;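 further: 0% = DMSO treated cells and 100% = gossypol at 36 µM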
SRC3 inh: SRC3 coactivator transcriptional activity inhibitors, primary screen, cell-based, luminescence. inhibition, % at 3.6 µM. Nuclear receptor coactivator 3 (Homo sapiens), Q9Y6Q9. HEK293 GAL4-SRC3 luciferase reporter. 360,000 tested, 0.17% active. AID 588352, 2011;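 active means inhibition above a per-campaign cutoff, the mean of all compounds plus 3 SD, cut at about 60% in these data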;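 further: 0% = DMSO-treated cells and 100% = gossypol-treated cells at 36 µM; higher means less SRC3-driven luciferase light from the GAL4 reporter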
LRH-1 inv ag: LRH-1 (NR5A2) inverse agonists, primary screen, cell-based, luminescence, HEK293T, StAR-luciferase reporter. LRH-1 transfected, 24 h. inhibition, % at 3.6 µM. 360,000 tested, 0.13% active. AID 602396, 2012;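 active means inhibition above the mean inhibition of all tested compounds plus 3 SD, cut at about 73% in these data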;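 further: 0% = DMSO wells and 100% = reporter-only cells lacking LRH-1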
Active calls of the source: *; x = not tested or not shown.

SMILES | Gli-Sufu block | NCOA2 inhibitor | COUP-TFII inh | NCOA1 inh | SRC3 inh | LRH-1 inv ag
CC1=NN(c2nc3ccccc3[nH]2)C(=O)C1Cc1ccccc1 (stereo not drawn) | 28.6 | x | x | 50.9 | 74.6* | 81.2*
CCOC(=O)N1CCN(C(=O)C2CCCN(Cc3nc(-c4ccc(Cl)cc4)oc3C)C2)CC1 (stereo not drawn) | 9.1 | 9.9 | 73.1* | 18.6 | 2.8 | 42.5
CCOc1ccc2c(c1)C(C)=CC(C)(C)N2S(=O)(=O)c1ccc(NC(C)=O)cc1 | 65.3* | 21.9 | -68.4 | 14.2 | 26.5 | 37.6
COc1cccc2c1C(CO)N1C(C#N)C3CC(C(=O)O)C(C1C2)N3C (stereo not drawn) | -20.4 | 54.9* | 4.2 | 86.7* | 85.7* | 101.5*
Cc1ccc2[nH]c3c(N4CCN(Cc5ccc6c(c5)OCO6)CC4)ncnc3c2c1 | x | 7.4 | 1.5 | x | x | x
O=c1[nH]c(=O)n(C2CC(O)C(CO)O2)cc1Br (stereo not drawn) | -20.0 | -61.9 | 19.7 | 22.5 | 20.1 | -120.1
Cc1ccc(NC(=O)CNc2cccc(S(=O)(=O)N3CCCCC3)c2)cc1F | 6.4 | 19.3 | 18.8 | 11.0 | -16.2 | 7.5
Oc1[nH]c2ccc(Br)cc2c1N=NC(=S)N1CCOCC1 | 85.9* | 15.9 | 36.3 | 24.2 | 32.0 | 54.7
O=c1[nH]c(=O)n([C@H]2C[C@H](O)[C@@H](CO)O2)cc1C(F)(F)F | 41.6 | -26.7 | 4.4 | 77.0* | 64.6* | -35.4
COc1ccc(-c2c(-c3cc(OC)c(OC)c(OC)c3)noc2C)cn1 | 30.4 | x | x | -4.1 | -7.5 | -2.6
O=S1(=O)c2ccc(N3CCC[C@H]3CO)cc2O[C@@H]2CCN1C2 | x | -25.8 | -10.2 | x | x | x
Cc1nc2ccc(Br)cn2c(=O)c1Cl | 2.4 | 11.3 | 14.1 | -25.2 | -3.5 | -5.5
COc1ccccc1NC(=S)NN=C(C)c1ccccn1 | 85.0* | 5.5 | 28.2 | 65.1* | 45.0 | 82.3*
Cc1cccc(Nc2nc(N)nc(CCl)n2)c1C | 81.2* | 43.0 | 12.6 | 24.2 | 51.6 | 31.9
Cc1ccc[n+](CC(=O)Nc2cc(C(F)(F)F)ccc2Cl)c1 | 3.6 | -4.6 | 6.8 | -5.3 | 3.0 | -12.3
CC(C)CC(=O)/C(=C\c1ccc(Cl)cc1Cl)n1cncn1 | 8.3 | x | x | 47.0 | 70.7* | 26.7
COC(=O)c1cc2c(c3c4ccccc4n(S(=O)(=O)c4ccc(C)cc4)c13)C(=O)N(CC(C)C)C2 | x | -34.0 | 1.0 | x | x | x
C[C@@H]1Cc2cc(O)cc(O)c2C(=O)O1 | x | -12.0 | -2.9 | x | x | x
CN(C)c1ccc(Sc2ccc3nc(N)nc(N)c3c2)cc1 | x | 11.2 | 25.5 | 31.5 | 13.1 | 74.2*
COc1ccc(C(=O)CSc2nnc(-c3cccs3)o2)cc1OC | x | -0.1 | 1.9 | x | x | x
CCC(=O)Nc1cc2nn(-c3ccc(C)cc3)nc2cc1C | 39.5 | 6.4 | 46.3* | 43.8 | 33.6 | 18.4
Brc1ccc(N/N=C(/N=Nc2nn[nH]n2)c2ccccc2)cc1 | 17.3 | 31.2 | 19.6 | 16.5 | 63.4* | 32.1
COc1ccccc1C(=O)Nc1nc(-c2ccc(S(=O)(=O)N3CCOCC3)cc2)cs1 | 65.8* | 74.5* | 71.6* | 85.2* | 88.5* | 81.7*
O=C(NCCc1c[nH]c2ccccc12)OCc1cn(Cc2ccccc2Cl)nn1 | x | -16.0 | 1.3 | x | x | x
COc1cc(C(=O)NCc2cccnc2)ccc1OCC(=O)Nc1cccc(C(F)(F)F)c1 | 29.5 | 31.3 | 30.1 | 10.9 | 0.8 | 25.9
SMILES | Gli-Sufu block | NCOA2 inhibitor | COUP-TFII inh | NCOA1 inh | SRC3 inh | LRH-1 inv ag
Cc1ccc(N/C(N)=N/c2nc(C)cc(N3CCCCC3)n2)c(C)c1 | 84.5* | 11.0 | 46.6* | 9.2 | 25.3 | 20.3
COc1ccc(C(=O)C(=O)N2CCN(S(=O)(=O)c3cccc4c(N(C)C)cccc34)CC2)cc1OC | x | -9.0 | 6.4 | x | x | x
CC1CCCN(C(=O)C2CCN(C(=O)Nc3ccccc3)CC2)C1 (stereo not drawn) | -8.3 | -2.5 | 7.1 | -32.2 | 18.0 | -23.0
CCCCOCC1CN(CCCC)S(=O)(=O)c2c(Oc3ccc(SC)c(C)c3)cccc2O1 (stereo not drawn) | x | 12.7 | 1.4 | x | x | x
CC(=NNC(=S)Nc1ccc(C)cc1)c1ccccn1 | 24.9 | 20.8 | 22.9 | 70.4* | 67.7* | 71.8
COC(=O)[C@]12C[C@H](CC(=O)NCc3cccc(C(F)(F)F)c3)C(=O)N(Cc3ccccc3)C1=C[C@H](COCc1ccccc1)O[C@@H]2C | x | -12.3 | 25.7 | x | x | x
Oc1[nH]c2ccccc2c1N=NC(=S)N1CCOCC1 | 63.1* | x | x | 4.4 | 26.8 | 59.6
COc1ccccc1-c1nnc(Nc2nc3c(OC)cccc3s2)o1 | 89.1* | -22.4 | -27.1 | -72.2 | -25.4 | 36.0
COc1cc(OC)cc(-c2csc(N3CCC(C(N)=O)CC3)n2)c1 | x | x | 1.7 | x | x | x
CCN1C(=NCC2CC2)N[C@@H](c2cccc(C(F)(F)F)c2)C(C(=O)OC)=C1C | 95.9* | x | x | 7.3 | 8.5 | 9.2
O=C(Cc1cc(=O)[nH][nH]1)N/N=C/c1ccccc1C(F)(F)F | x | -18.6 | 0.0 | x | x | x
CC(C)(C)C1CCc2c(sc(NC(=O)CSc3ncn[nH]3)c2C#N)C1 (stereo not drawn) | 2.7 | 6.4 | -3.6 | 15.0 | 1.9 | -1.0
O=S(=O)(c1ccccc1)N1CCN(c2cc(-c3ccccc3)nc3ncnn23)CC1 | 56.7* | 6.0 | 15.3 | -5.0 | 10.8 | 17.1
COc1ccc([C@H]2OC(=O)C[C@H]2C(=O)N2CCCCC2)cc1OC | x | -15.0 | 7.7 | x | x | x
CCOC(=O)[C@@]12CCCC3=C1N(CCC3)C(=O)[C@H]2CC(=O)NCC12CC3CC(CC(C3)C1)C2 | x | -6.4 | 3.4 | x | x | x
CC(=O)c1cc(-c2cc3ccccc3o2)c(=O)n2c1CCC2 | x | -5.8 | 8.4 | x | x | x
COc1cccc(N2CCN(C(=O)CCn3nnc4ccccc43)CC2)c1 | x | 15.8 | 4.4 | x | x | x
C#CC(=O)N(c1ccc(OC)c(OC)c1)C(C(=O)NC1CCCC1)c1cccs1 (stereo not drawn) | 70.1* | -0.5 | -29.2 | 0.8 | 36.9 | 43.8
O=C1Nc2c(Cl)cc(Cl)cc2C12Nc1ccccc1S2 (stereo not drawn) | x | -27.6 | -17.0 | x | x | x
CCOC(=O)c1ccc(NC(=O)OC[C@@H]2CSCCS(=O)(=O)N2)cc1 | x | 5.4 | 0.7 | x | x | x
